Assay results from PubChem BioAssay AID602123 (The Scripps Research Institute Molecular Screening Center, 2011).
The whole screen tested about 360,000 compounds, of which about 1,500 (0.42%) were called active. The sample holds actives, similar compounds and a random draw of the others, so the mix is not that of the screen. Unmarked numbers belong to inactive results. Cut-off read from the data, not from the text of the source: active = inhibition above about 13% (passing the limit was not always enough); inactive = the rest.

The compounds below were run against Lon protease (Escherichia coli (strain K12)) (UniProt P0A9M0) (assay: E. coli eLon protease inhibition – biochemical, fluorescence polarization, primary screen (AID 602123;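 note: 0% = enzyme with probe and DMSO and 100% = no enzyme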)). Conditions: purified E. coli Lon protease, at 7.94 µM, active compounds read high.
Sequence of Lon protease (Escherichia coli (strain K12)) (P0A9M0 whole entry, looked up): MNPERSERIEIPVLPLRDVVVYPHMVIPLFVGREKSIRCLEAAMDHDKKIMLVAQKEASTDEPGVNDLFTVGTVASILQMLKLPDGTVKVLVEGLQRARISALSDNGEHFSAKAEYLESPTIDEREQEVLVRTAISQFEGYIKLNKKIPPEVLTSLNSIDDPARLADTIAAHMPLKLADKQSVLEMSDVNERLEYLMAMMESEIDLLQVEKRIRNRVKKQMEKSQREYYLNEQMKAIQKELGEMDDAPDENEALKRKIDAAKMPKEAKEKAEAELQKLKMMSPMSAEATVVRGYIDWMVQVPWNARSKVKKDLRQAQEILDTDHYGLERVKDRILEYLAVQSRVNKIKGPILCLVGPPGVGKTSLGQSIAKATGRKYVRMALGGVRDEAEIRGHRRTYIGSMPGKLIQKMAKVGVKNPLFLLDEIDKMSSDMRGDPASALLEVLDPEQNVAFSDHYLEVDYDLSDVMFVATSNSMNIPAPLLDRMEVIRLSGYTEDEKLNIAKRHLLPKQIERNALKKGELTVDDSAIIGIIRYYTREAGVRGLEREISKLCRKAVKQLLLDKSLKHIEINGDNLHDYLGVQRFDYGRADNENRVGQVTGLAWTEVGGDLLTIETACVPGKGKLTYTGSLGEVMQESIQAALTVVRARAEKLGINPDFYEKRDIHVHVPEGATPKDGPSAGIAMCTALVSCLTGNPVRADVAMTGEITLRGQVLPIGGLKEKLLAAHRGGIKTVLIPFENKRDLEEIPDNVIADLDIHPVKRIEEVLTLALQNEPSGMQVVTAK
Work on COc1ccc(-c2cc(NC(C)=O)c3ncc(-c4cc(OC)c(OC)c(OC)c4)n3c2)cn1 yielded an inhibition of 2.07%. In the case of COCC(C)NC(=O)CSc1nc2nn(-c3ccccc3)c(=O)c-2c2n1CCCCC2 (centres undefined), the inhibition was 8.05%. Work on O=C(CCCn1c(=O)c2sccc2n(CC(=O)NCC2CCCO2)c1=O)NCc1ccco1 (centres undefined) yielded an inhibition of -1.12%. O=C(COC(=O)C12CC3CC(CC(O)(C3)C1)C2)NC12CC3CC(CC(C3)C1)C2 was tested, and the inhibition was 14.8% (active). CSc1ccc(C(=O)C2CCCN(C(=O)c3ccc(C)nc3)C2)cc1 (centres undefined) was tested, and the inhibition was -8.1%. Compound O=C(/C=C/c1cccc(C(F)(F)F)c1)N1CCN(c2ccccn2)CC1 has an inhibition of 8.73%. Compound COc1cc(C(=O)Nc2ncccc2C)ccc1OCC(=O)N1CCOCC1 has an inhibition of -2.64%. O=C(C1CC(=O)N(c2ccc(Br)cc2)C1)N1CCCC1 (centres undefined) was tested, and the inhibition was -8.68%. In the case of COc1ccc(OC)c(NC(=O)Cc2cccs2)c1, the inhibition was 32.4% (active). Compound COc1nc(N(C)C)nc(N2CC(=O)N(CCNS(=O)(=O)c3ccc(C)cc3)C2=N)n1 has an inhibition of -0.47%. For CCCSc1ccc([C@H]2N[C@@](Cc3ccccc3)(C(=O)OC)[C@H]3C(=O)N(C)C(=O)[C@@H]23)cc1, the inhibition was 22.2% (active). Work on CCOC(=O)N1CCN(C(=O)C[C@@H]2C[C@@]3(C(=O)OC)CCCCC=C3N(CCC3=CCCCC3)C2=O)CC1 yielded an inhibition of 4.15%. With CCOC(=O)N1CCC(NC(=O)Cc2cn(C)c3ccccc23)CC1 the inhibition was 15.9% (active). Compound O=C(NC(=O)c1ccc(Cl)c(Cl)c1)OC1CCS(=O)(=O)C1 (centres undefined) has an inhibition of -3.19%. In the case of CCn1c(=S)[nH]c2cc(S(=O)(=O)N3CCOCC3)ccc21, the inhibition was 3.25%. With NC(=O)c1ccc(NC(=O)COC(=O)c2c3c(nc4ccccc24)/C(=C\c2ccc4c(c2)OCO4)CCC3)cc1 the inhibition was 183% (active). In the case of CCCn1c(SCC(=O)c2ccc3c(c2)OCCO3)nnc1C(C)C, the inhibition was 3.55%. With CC1Cc2cc(/C(O)=C3\C(=O)C(=O)N(Cc4cccnc4)C3c3ccccc3F)ccc2O1 (centres undefined) the inhibition was -8.03%. Work on NC(=O)C1CCCN(CC(=O)N2CCN(c3ccccc3)CC2)C1 (centres undefined) yielded an inhibition of -1.63%. With CCOC(=O)C1(C(F)(F)F)N=C(N(C)C)OC(N(C)C)=N1 the inhibition was 1.25%. With Clc1ccccc1CSc1nnc(-c2ccco2)c(-c2ccco2)n1 the inhibition was 41.5% (active). For CC(C)NC(=O)Nc1cccc2c1O[C@@H](CN(C)S(=O)(=O)c1ccc(F)cc1)[C@@H](C)CN([C@H](C)CO)C2=O, the inhibition was -17.1%. CCN(CC(=O)NCc1ccc(Cl)cc1)C(=O)CSc1ccccc1 gave an inhibition of -3.84%. Compound O=C(COC(=O)c1c2c(nc3ccccc13)CCCC2)c1ccc(Br)s1 has an inhibition of -4.86%.
